Our source for the binding signal values is publication PMC7862700, “An all-to-all approach to the identification of sequence-specific readers for epigenetic DNA modifications on cytosine”.

Test in all cases: DAPPL (digital affinity profiling via proximity ligation, sequencing); 10 mM Tris-HCl pH 7.5, 50 mM NaCl, 1 mM DTT, 4% glycerol, room temperature, 30 min; GST-TFs on glutathione beads, 16-mer random dsDNA library, 0.1% formaldehyde crosslink after washing; high values mean tight binding
What all share (conditions): protein: recombinant; tags: N-terminal GST; dsDNA, one strand shown

In one assay the target is T1, GABPA (Homo sapiens, UniProt Q06546 1-454).
T1 sequence: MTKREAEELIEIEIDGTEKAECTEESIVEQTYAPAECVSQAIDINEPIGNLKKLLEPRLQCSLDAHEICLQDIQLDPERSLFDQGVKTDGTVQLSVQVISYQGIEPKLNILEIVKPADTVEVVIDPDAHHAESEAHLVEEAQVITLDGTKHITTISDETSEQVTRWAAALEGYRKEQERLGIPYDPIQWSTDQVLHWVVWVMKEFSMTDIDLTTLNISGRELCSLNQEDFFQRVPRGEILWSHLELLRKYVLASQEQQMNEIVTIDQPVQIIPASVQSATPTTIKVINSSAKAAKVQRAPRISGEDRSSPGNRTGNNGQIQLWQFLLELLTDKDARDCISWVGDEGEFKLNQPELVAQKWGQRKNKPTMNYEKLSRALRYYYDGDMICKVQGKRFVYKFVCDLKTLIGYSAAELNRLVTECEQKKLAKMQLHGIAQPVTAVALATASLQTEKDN
The gist of the method:
(§1)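 GST fusions of human transcription factors were expressed in yeast and captured with glutathione beads. Once given DNA barcodes and pooled alongside a tag-only sample, they were incubated for 30 min at room temperature with 200 nmole of a random double-stranded 16-mer DNA library in Tris/NaCl/DTT/glycerol buffer, then washed, crosslinked (0.1% formaldehyde), proximity-ligated, PCR-amplified and sequenced on an Illumina NextSeq500. The binding signal of each hexamer is its read frequency for a factor divided by its frequency for the tag-only sample.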

The target of the next assay is ELF1 (Homo sapiens, UniProt P32519 1-619). The gist of the method: as §1
In a further assay the target is T2, EHF (Homo sapiens, UniProt Q9NZC4 1-300).
T2 sequence: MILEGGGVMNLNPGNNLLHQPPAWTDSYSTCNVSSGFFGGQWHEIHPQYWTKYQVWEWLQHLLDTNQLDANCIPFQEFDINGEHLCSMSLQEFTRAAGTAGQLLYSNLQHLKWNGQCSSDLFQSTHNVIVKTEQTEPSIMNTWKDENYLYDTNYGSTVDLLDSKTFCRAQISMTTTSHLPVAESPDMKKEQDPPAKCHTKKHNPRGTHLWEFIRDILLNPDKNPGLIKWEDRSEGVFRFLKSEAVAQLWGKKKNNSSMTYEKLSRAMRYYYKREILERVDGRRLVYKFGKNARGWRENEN
In short, it runs like this: as §1

The target of a further assay is SPIB (Homo sapiens, UniProt Q01892 1-262). The gist of the method:
as §1

A further assay deals with ETV5 (Homo sapiens, UniProt P41161 1-510). The gist of the method: as §1
In another assay the target is ELF4 (Homo sapiens, UniProt Q99607 1-663). The gist of the method: as §1
A further assay deals with T3, ELK4 (Homo sapiens, UniProt P28324-2 1-405).
T3 sequence: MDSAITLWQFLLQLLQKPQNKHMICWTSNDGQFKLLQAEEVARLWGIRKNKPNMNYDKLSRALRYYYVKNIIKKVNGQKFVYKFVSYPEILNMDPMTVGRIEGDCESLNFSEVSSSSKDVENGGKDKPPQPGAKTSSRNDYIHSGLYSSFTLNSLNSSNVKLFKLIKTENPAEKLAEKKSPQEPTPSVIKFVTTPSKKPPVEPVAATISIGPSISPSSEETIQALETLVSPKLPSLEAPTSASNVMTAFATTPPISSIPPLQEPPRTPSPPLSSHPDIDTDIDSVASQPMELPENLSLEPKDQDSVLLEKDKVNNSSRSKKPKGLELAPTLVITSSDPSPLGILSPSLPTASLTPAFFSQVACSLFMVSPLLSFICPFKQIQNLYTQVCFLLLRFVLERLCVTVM
The gist of the method: as §1

For another assay, the target named is T4, ETV2 (Homo sapiens, UniProt O00321 1-342).
T4 sequence: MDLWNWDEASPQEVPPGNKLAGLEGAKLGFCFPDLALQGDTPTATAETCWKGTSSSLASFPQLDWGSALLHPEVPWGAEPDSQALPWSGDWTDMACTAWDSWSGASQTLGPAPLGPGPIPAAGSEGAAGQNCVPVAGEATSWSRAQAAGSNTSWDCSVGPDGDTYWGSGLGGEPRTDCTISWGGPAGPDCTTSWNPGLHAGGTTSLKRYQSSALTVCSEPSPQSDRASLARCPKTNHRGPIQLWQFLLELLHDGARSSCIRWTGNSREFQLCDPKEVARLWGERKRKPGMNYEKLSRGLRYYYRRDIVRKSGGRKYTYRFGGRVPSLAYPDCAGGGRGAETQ
In short, it runs like this:
as §1

The target in a further assay is T5, ELF3 (Homo sapiens, UniProt P78545 1-371).
T5 sequence: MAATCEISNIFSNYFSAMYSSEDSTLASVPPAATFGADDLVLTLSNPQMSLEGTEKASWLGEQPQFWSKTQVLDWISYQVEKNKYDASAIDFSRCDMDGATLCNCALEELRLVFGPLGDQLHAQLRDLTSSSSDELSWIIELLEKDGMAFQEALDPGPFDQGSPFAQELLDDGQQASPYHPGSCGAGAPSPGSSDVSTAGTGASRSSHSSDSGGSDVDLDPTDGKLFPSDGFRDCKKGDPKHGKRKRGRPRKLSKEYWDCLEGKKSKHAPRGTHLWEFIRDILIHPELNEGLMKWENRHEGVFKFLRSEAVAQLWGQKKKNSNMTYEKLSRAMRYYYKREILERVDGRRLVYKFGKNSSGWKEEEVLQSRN
In short, it runs like this: as §1

The next assay deals with ETV1 (Homo sapiens, UniProt P50549 1-477). In short, it runs like this:
as §1

In a further assay the target is T6, SPDEF (Homo sapiens, UniProt O95238 1-335).
T6 sequence: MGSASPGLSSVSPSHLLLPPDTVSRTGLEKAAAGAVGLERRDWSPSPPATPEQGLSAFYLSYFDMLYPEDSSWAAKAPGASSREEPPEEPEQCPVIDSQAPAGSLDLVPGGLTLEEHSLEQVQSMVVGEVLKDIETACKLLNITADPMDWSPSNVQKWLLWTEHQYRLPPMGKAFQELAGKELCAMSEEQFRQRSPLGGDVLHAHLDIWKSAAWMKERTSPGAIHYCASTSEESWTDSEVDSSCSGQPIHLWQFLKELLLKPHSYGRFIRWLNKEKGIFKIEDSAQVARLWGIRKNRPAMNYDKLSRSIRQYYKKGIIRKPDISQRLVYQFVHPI
The gist of the method: as §1

For another assay, the target named is T7, ETV3 (Homo sapiens, UniProt P41162-2 1-143).
T7 sequence: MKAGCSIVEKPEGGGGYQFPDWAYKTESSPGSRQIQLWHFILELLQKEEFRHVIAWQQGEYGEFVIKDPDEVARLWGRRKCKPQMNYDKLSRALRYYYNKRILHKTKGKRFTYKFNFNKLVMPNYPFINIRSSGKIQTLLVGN
In short, it runs like this:
as §1

Another assay addresses ETV6 (Homo sapiens, UniProt P41212 1-452). The gist of the method: as §1

Chain of ELF1 (P32519 whole entry): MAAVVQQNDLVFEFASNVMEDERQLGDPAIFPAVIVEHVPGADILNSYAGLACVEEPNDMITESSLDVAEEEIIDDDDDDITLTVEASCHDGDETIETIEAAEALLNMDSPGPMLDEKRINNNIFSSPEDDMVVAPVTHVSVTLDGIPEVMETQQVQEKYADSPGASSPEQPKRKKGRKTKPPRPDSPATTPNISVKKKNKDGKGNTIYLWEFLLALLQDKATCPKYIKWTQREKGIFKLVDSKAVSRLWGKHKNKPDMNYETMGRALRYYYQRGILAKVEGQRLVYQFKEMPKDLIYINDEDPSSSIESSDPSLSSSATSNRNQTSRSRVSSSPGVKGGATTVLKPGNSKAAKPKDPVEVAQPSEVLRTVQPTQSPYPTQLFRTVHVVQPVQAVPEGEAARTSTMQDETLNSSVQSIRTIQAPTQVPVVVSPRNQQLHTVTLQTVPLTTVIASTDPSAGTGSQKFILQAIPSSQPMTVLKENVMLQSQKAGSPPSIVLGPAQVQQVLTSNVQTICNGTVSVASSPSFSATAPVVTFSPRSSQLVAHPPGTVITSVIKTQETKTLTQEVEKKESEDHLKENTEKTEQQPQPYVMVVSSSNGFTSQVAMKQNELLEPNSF
Chain of ETV6 (P41212 whole entry): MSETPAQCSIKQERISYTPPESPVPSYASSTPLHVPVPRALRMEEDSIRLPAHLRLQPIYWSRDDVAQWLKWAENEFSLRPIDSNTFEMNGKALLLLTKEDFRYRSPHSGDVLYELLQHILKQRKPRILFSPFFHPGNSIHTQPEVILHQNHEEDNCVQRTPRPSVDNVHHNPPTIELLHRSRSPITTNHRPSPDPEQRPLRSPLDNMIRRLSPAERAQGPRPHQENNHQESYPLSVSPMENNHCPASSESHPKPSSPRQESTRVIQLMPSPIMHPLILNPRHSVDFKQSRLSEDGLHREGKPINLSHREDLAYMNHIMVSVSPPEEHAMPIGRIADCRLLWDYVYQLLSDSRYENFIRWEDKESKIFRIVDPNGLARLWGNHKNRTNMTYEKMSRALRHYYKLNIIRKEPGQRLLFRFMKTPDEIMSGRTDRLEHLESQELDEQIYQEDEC
Chain of ETV5 (P41161 whole entry): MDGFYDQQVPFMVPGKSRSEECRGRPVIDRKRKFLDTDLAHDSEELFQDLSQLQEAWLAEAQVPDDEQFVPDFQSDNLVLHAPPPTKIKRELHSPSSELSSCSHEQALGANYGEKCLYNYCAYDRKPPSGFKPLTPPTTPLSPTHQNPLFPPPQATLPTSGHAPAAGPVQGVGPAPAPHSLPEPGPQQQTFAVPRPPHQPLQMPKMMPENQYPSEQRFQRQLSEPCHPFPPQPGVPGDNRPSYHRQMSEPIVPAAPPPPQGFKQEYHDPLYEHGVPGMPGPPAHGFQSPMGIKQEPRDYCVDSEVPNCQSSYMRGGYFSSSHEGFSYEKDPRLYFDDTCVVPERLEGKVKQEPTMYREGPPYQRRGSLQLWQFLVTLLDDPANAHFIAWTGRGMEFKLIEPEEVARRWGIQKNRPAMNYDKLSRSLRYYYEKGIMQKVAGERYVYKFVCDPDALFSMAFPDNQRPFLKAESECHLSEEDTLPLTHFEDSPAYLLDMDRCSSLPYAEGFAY
Chain of ELF4 (Q99607 whole entry): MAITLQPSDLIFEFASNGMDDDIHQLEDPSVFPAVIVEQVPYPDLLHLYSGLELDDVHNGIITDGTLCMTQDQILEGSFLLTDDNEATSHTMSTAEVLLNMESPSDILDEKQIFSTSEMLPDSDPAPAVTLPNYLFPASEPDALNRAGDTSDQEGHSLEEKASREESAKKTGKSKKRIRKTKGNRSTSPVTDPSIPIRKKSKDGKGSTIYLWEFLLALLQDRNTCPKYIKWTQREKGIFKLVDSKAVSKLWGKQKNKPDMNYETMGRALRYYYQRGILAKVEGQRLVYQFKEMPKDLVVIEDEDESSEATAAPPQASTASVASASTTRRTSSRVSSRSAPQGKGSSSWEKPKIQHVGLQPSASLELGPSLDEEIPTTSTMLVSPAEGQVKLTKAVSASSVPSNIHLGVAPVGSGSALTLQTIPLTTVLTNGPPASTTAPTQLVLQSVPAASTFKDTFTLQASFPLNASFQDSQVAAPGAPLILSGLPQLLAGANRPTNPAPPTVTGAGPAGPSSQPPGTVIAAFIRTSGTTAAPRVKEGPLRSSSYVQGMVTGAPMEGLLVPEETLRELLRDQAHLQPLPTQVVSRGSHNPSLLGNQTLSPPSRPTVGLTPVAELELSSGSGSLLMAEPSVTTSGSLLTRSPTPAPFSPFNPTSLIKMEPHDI
Chain of ETV1 (P50549 whole entry): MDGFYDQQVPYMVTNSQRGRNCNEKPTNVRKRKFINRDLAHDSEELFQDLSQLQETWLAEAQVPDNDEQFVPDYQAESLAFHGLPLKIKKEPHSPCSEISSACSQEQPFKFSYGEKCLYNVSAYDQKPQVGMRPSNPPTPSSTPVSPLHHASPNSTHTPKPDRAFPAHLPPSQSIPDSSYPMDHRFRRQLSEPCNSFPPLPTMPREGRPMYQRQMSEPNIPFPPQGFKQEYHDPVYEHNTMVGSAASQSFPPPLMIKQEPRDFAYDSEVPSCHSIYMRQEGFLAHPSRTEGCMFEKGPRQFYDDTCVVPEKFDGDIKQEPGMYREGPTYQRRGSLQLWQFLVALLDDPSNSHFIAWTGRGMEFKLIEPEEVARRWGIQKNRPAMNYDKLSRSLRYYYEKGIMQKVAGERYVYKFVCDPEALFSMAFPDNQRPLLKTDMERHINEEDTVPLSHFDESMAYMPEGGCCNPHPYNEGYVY
Chain of SPIB (Q01892 whole entry): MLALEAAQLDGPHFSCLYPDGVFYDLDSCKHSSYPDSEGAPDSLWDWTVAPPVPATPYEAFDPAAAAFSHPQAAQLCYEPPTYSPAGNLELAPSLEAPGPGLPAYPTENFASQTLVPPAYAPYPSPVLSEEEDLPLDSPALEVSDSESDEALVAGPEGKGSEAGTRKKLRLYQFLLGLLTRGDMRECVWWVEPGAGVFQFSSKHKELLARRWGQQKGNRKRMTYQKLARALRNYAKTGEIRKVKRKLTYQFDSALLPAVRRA

ACGCGG: the binding signal with GABPA is 1.01 fold enrichment (6-mer frequency, TF over GST control); with ELF1, 1.03 fold enrichment (6-mer frequency, TF over GST control); with EHF, 1.04 fold enrichment (6-mer frequency, TF over GST control); with SPIB, 1.04 fold enrichment (6-mer frequency, TF over GST control); in the assay with ETV5, 1.02 fold enrichment (6-mer frequency, TF over GST control); with ELF4, 1 fold enrichment (6-mer frequency, TF over GST control). In addition, the binding signal in the assay with ELK4 is 1.03 fold enrichment (6-mer frequency, TF over GST control); with ETV2, 1.18 fold enrichment (6-mer frequency, TF over GST control); in the assay with ELF3 it was 1.07 fold enrichment (6-mer frequency, TF over GST control); with ETV1 it was 1.02 fold enrichment (6-mer frequency, TF over GST control); with SPDEF, 1.08 fold enrichment (6-mer frequency, TF over GST control); with ETV3, 1.02 fold enrichment (6-mer frequency, TF over GST control). Moreover, the binding signal with ETV6 is 1.07 fold enrichment (6-mer frequency, TF over GST control).
